Most compounds without a hit are left out; they make up all but 2.5% or so of the library.
Cruzain noTriton – blocks cruzain activity in detergent-free assay. P25779. purified cruzain, Z-FR-AMC fluorescence, no detergent. Potency, µM, for the others: max response, negative = inhibition, most hits filed as inhibitors. actives 2.3% (n = 200,000);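 further: plate controls were enzyme without inhibitor for no effect and buffer without enzyme for full effect; nearly all actives have a fitted effect of over 40% in size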
Target sequence (P25779 123-467 limits assumed): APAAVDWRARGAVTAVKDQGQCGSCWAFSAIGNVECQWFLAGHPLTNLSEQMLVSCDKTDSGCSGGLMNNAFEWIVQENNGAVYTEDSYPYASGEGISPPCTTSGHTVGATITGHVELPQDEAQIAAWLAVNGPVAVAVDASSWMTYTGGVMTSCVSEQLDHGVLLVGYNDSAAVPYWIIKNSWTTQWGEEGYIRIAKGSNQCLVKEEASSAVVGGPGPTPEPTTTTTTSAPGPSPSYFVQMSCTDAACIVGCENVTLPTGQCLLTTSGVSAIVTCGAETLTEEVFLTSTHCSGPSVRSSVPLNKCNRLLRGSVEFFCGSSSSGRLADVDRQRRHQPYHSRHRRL
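Detergent-free condition (0.00005% Triton X-100) in acetate buffer pH 5.5 with DTT. 1.5 nM enzyme and compound were pre-mixed 15 min, then 2 uM Z-FR-AMC substrate added; reaction progress from fluorescence change between first and third reads (60 s).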
Cruzain Triton – inhibitors of Trypanosoma cruzi cruzain with detergent; P25779; purified cruzain, Z-FR-AMC fluorescence, 0.01% Triton; Potency, µM, without a hit: max response, negative = inhibition, most hits filed as inhibitors; actives 0.43% (n = 200,000);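 further: plate controls were neutral wells for no effect and buffer without enzyme for full effect; nearly all actives have a fitted effect of over 40% in size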
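Enzyme 1.5 nM, Z-FR-AMC 2 uM, NaOAc 100 mM pH 5.5, DTT 5 mM, Triton X-100 0.01%; 15 min RT compound preincubation; kinetic ex360/em450, 60 s delta.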
Active calls of the source: *; ? = inconclusive; ! = a repeat was not active. The call rests on the fitted dose curve; in most records, active means well fitted curve in the direction sought with a large enough effect; inconclusive means small, poorly fitted or top-dose-only effect, or another doubt; inactive means no such curve, though single readings can be large; an effect the other way counts as inactive or inconclusive. Potency means the concentration at half of the fitted maximal effect.

SMILES	Cruzain noTriton	Cruzain Triton
NC(Cc1ccc(O)c(O)c1)C(=O)O (centres undefined)	-21%	-20%
CCC1CCc2nc3sc(C(=O)Nc4cccc(C(F)(F)F)c4)c(N)c3cc2C1 (centres undefined)	-34%	-3%
COc1ccc(N=C2C(=Nc3ccc(OC)cc3)N(c3ccc(OC)cc3)C(=S)N2C(=O)c2ccc(OC)cc2)cc1	5µM*	-5%
O=C(Nc1c(C(=O)N2CCN(c3ccccc3F)CC2)oc2ccccc12)c1ccccc1F	20µM*	-5%
CCN(CC)S(=O)(=O)c1cccc(C(=O)Nc2sc3c(c2C#N)CCC(C)C3)c1 (centres undefined)	-2%	-2%
Cc1ccc2nc(/C(C#N)=C/c3ccc(-c4cccc(Cl)c4)o3)[nH]c2c1	13µM*	?
c1ccc2c(CSc3nnc(-c4ccncc4)o3)cccc2c1	20%	-9%
Cc1nn(-c2ccccc2)c(OC(=O)c2cccc(Br)c2)c1S(=O)(=O)c1ccccc1	-1%	1%
COc1ccc(S(=O)(=O)n2nc(OC(=O)c3cccs3)cc2N)cc1	13µM*	?
COc1cc(/C=N/NC(N)=S)cc(Br)c1OCc1ccccc1F	0.2µM*	0.56µM*
COc1ccc(OC)c(NC(=O)c2cc(S(=O)(=O)NCCc3ccc(Cl)cc3)ccc2F)c1	-15%	2%
C[C@@H](C(=O)Nc1ccc2ccccc2c1)[C@H]1C[C@]1(C)[C@H](NC(=O)c1ccccc1)c1ccccc1	?	-2%
COC(=O)c1c(NC(=O)CSc2nc3ccccc3c(=O)n2-c2ccccc2)sc(C)c1C	13µM*	-3%
COc1ccc(NC(=O)Cn2c(=O)n(-c3cccc(C(F)(F)F)c3)c(=O)c3sccc32)cc1	2%	-3%
N#CCCn1c(=O)cnc2cnc(Oc3ccccc3)nc21	-8%	-2%
CCOC(=O)/C=c1\s/c(=C\c2ccc(-c3ccccc3)cc2)c(=O)n1CC(=O)NCc1ccc2c(c1)OCO2	2.5µM*	-3%
CCOc1ccc(Cl)cc1CNCCCSc1nnnn1C	0%	1%
CNC(=O)c1cc2c(=O)n3cccc(C)c3nc2n(C(C)C)c1=N	?	25µM*
COC(=O)c1c(C(=O)OC)c(C)n(Cc2ccco2)c1C	1%	4%
Nc1ccc(Nc2ccccc2N)cc1	25µM*	-9%
CC(=O)c1ccc(NC(=O)COC(=O)CCC(=O)c2cccs2)cc1	-1%	-1%
Oc1c(C=C2N=c3ccccc3=N2)sc(=S)n1-c1ccc(F)cc1	20µM*	-6%
O=c1cc(-c2cccc(O)c2O)oc2ccccc12	4%	-7%
COc1cccc2c1Oc1ncccc1N(C(=O)CCC(=O)NC(C)C)C2	-9%	0%
O=c1c2c3c(sc2ncn1Cc1ccc(F)cc1)CCC3	7.9µM*	-2%
SMILES	Cruzain noTriton	Cruzain Triton
Cc1cccc(C(c2sc3nc(-c4ccco4)nn3c2O)N2CCN(Cc3ccccc3)CC2)c1 (centres undefined)	25%	-5%
COc1ccc(OC)c(NC(=O)CC2SC(=Nc3ccccc3)N(CCc3ccccn3)C2=O)c1 (centres undefined)	?	-4%
CCC(=O)Nc1ccc(NC(=S)NC(=O)c2cc3ccccc3o2)cc1	-27%	-3%
COc1cc(NC(=O)COC(=O)CNC(=O)c2ccc(C)cc2)c(C)cc1[N+](=O)[O-]	13µM*	13µM*
O=c1c(O)c(-c2ccc(O)c(O)c2)oc2cc(O)cc(O)c12	20µM*!	?
CC(C)N(C(=O)Cn1cc(S(=O)(=O)Cc2ccc(Cl)cc2)c2ccccc21)C(C)C	-9%	-3%
CCOC(=O)c1c(NC(=S)NC)sc2c1CC(C)(C)SC2	-24%	-26%
COc1ccc(Br)c(/C=N/NC(=O)COc2ccc(-c3ccccc3)cc2)c1	20µM*	-2%
CC(C)c1cnc2c(c1SCc1cccc(F)c1)c(=O)n(C)c(=O)n2C	-14%	-2%
O=C(c1cc(-c2ccc(Cl)cc2)on1)N(Cc1cccc(F)c1)Cc1ccco1	?	-7%
CCC1=Nc2cc(C(=O)NCc3ccccc3Cl)ccc2Sc2ccc(C)cc21	?	-3%
COc1ccc(N2CCC(CNC(=O)Nc3cccc(OC)c3)C2)cc1 (centres undefined)	?	0%
C=CCNC(=O)c1cc2c(=O)n3cc(C)ccc3nc2nc1NCC1CCCO1 (centres undefined)	?	22µM*
CCOC(=O)/C=C/C(=O)OCC(=O)Nc1ccc(OC)c(Cl)c1	16µM*	13µM*
O=C(NCCc1ccc(Cl)cc1)c1cnc2sc(N3CCOCC3)nn2c1=O	-5%	2%
Cc1ccc(Cl)cc1Nc1nc(-c2sc(NC(=O)c3cccc(Cl)c3)nc2C)cs1	4µM*	11%
Cc1cccc(C)c1NCc1nnc(SCC(=O)Nc2nc(-c3ccccc3)cs2)n1-c1ccccc1	?	-1%
O=c1oc2ccc(Br)cc2cc1-c1csc(-c2ccccc2)n1	-5%	1%
Cc1ccc(NCc2cc3cc4c(cc3n(CC(=O)Nc3ccc(C)cc3)c2=O)OCCO4)cc1	?	-7%
Cc1cc(C(=O)OCC(=O)Nc2ccc(F)cc2[N+](=O)[O-])c2ccccc2n1	20µM*	-2%
CCc1ccc(NC(=O)Nc2nnc(N(C)C3CCCCC3)s2)cc1	?	-11%
c1coc(-c2nc3n(n2)C2(CCCCC2)[C@@H]2CCCC[C@@H]2N3)c1	-4%	-4%
CCc1ccc(Nc2sc(C(=O)c3ccc(F)cc3)c(N)c2S(=O)(=O)c2ccccc2)cc1	7.9µM*	-4%
Cc1cccc(C2=NN(c3ccccc3)[C@H](CO)[C@H]2c2ccccc2)c1	?	-1%
O=S(=O)(c1ccc2nc(Nc3cccc(F)c3)ccc2c1)N1CCCC1	-29%	-17%
SMILES	Cruzain noTriton	Cruzain Triton
CC(C)(C)NC(=O)COC(=O)CNC(=O)c1cc(Cl)cc([N+](=O)[O-])c1	20µM*	25µM*
O=C(NCCc1csc2nc(-c3ccccc3F)nn12)C(=O)Nc1cc(F)ccc1F	-5%	-1%
CCCn1c(=N)c(C(=O)NCc2cccnc2)cc2c(=O)n3cccc(C)c3nc21	3%	-2%
CCOC(=O)c1sc(NC(=O)CSc2nnnn2-c2ccccc2)c(C(=O)OCC)c1C	-17%	-3%
COc1ccc(C(=O)N/N=C/c2ccc(OC)c(CN3CCN(c4ccc(F)cc4)CC3)c2)cc1	6%	-10%
O=C(NCc1ccco1)c1ccc2c(c1)N(Cc1ccc(Cl)cc1)C(=O)c1ccccc1S2	?	1%
COc1cccc(CN2c3ccccc3-c3nc(SCC(=O)Nc4cccc(C)c4)ncc3S2(=O)=O)c1	?	-4%
Nc1nc(-c2ccc(Cl)c(Cl)c2)c(-c2ccncc2)s1	?	-4%
Cc1nc2ccc(S(=O)(=O)N(C)CC(=O)Nc3cccc(C(F)(F)F)c3)cc2s1	5%	-6%
CC1=N/C(=C\c2ccc([N+](=O)[O-])cc2)C(=O)N1c1ccc(Br)c(C)c1	7.9µM*	-3%
Cc1ccccc1-c1cc(C(=O)Nc2nc3c(s2)CCCC3)c2ccccc2n1	?	-5%

Bioassay records as filed in PubChem.
